About 83,000 compounds went through this panel and 20% of them were active in at least one assay; those are over-represented in the sample as a whole.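 In brief: 96-well plates, 48 h treatment, single concentration, percent growth endpoint.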 Active and inactive are the calls of the source. Rule for the calls: active = growth percent below 10; inactive = the rest.
Tests used:
Assay in all cases: NCI-60 one-dose screen, 48 h (100 = growth as untreated, 0 = no growth, -100 = all killed)
Conditions in all cases: 10 µM unless noted
[1] = system: DU-145 prostate
[2] = system: K-562 leukemia
[3] = system: MALME-3M melanoma
[4] = system: MDA-MB-231 breast
[5] = system: RXF 393 renal
[6] = system: SF-268 CNS
[7] = system: SF-295 CNS
[8] = system: SF-539 CNS
[9] = system: UACC-257 melanoma
[10] = system: M14 melanoma
[11] = system: HCT-15 colon
[12] = system: HT29 colon
[13] = system: SNB-75 CNS
[14] = system: SNB-19 CNS
[15] = system: U251 CNS
[16] = system: PC-3 prostate
[17] = system: SK-MEL-5 melanoma
[18] = system: UACC-62 melanoma
[19] = system: LOX IMVI melanoma
[20] = system: SK-MEL-28 melanoma

Measured: growth

C#Cc1cccc(NC(=O)c2ccc(NC(=O)CCl)cc2)c1
active: [2] 7.87% [8.25 µM] | [3] -83.5% [8.25 µM] | [4] -22.8% [8.25 µM] | [6] -8.76% [8.25 µM] | [8] -94.7% [8.25 µM] | [10] -60.6% [8.25 µM] | [11] -57% [8.25 µM] | [14] 8.27% [8.25 µM] | [15] -90.1% [8.25 µM] | [16] -46.6% [8.25 µM] | [17] -56.7% [8.25 µM] | [18] 7.2% [8.25 µM] | [19] -77.5% [8.25 µM]
inactive: [1] 42.4% [8.25 µM] | [5] 47.9% [8.25 µM] | [7] 75.4% [8.25 µM] | [9] 43.3% [8.25 µM] | [12] 34.5% [8.25 µM] | [13] 32.2% [8.25 µM] | [20] 54% [8.25 µM]

CCCCCCCCCOc1c(OC)cc(C2CC(=O)Nc3c2c(C)nn3-c2nc3ccccc3[nH]2)cc1OC (stereo not given)
active: [1] 1.94% | [2] 9.07% | [3] -58.3% | [4] -75% | [5] -83.4% | [6] -58.8% | [7] -59.1% | [8] -86.3% | [10] -25.5% | [11] -30.8% | [12] -37.9% | [13] -48.8% | [14] -4% | [15] -51.6% | [16] -3.05% | [17] -99.4% | [18] -62.4% | [19] -95.8% | [20] -47.4%
inactive: [9] 15.5%

COc1ccc(OC)c(-c2c(C#N)c(-c3ccc(Cl)cc3)nc3c2c(-c2ccccc2)nn3-c2ccccc2)c1
inactive: [1] 99.1% | [2] 97.7% | [3] 101% | [4] 101% | [5] 101% | [6] 96% | [7] 109% | [8] 98.8% | [9] 100% | [10] 101% | [11] 105% | [12] 109% | [13] 85.1% | [14] 100% | [15] 98.7% | [16] 92% | [17] 110% | [18] 90.7% | [19] 94.4% | [20] 105%

O=[N+]([O-])c1ccc(OCCO)cc1
inactive: [1] 107% | [2] 78.8% | [3] 107% | [4] 114% | [5] 105% | [6] 100% | [7] 105% | [8] 108% | [9] 104% | [10] 109% | [11] 101% | [12] 108% | [13] 103% | [14] 101% | [15] 104% | [16] 87.2% | [17] 109% | [18] 96.9% | [19] 97.8% | [20] 114%

Cc1cc(Cl)ccc1Nc1nc(C(F)(F)F)ccc1C(=O)N/N=C/c1ccc(N(C)C)cc1
inactive: [1] 40.3% | [2] 18.9% | [3] 22.1% | [4] 22% | [6] 31.8% | [8] 41.4% | [9] 30% | [10] 33.9% | [11] 15.9% | [12] 32.5% | [13] 65.1% | [14] 42% | [15] 16.2% | [16] 30.3% | [17] 12.9% | [19] 27% | [20] 45.2%
active: [5] -4.86% | [7] -7.53% | [18] 9.47%

Cc1ccc(N(C(=O)CCc2c[nH]c3ccccc23)[C@H](C(=O)Nc2ccc(Cl)cc2)c2cccc([N+](=O)[O-])c2)cc1
inactive: [1] 81.6% | [2] 37.8% | [3] 99% | [4] 75.4% | [5] 95.7% | [6] 70.7% | [7] 105% | [8] 89.7% | [9] 90.1% | [10] 78.4% | [11] 70.7% | [12] 86.5% | [13] 84.1% | [14] 92.2% | [15] 78% | [16] 62.2% | [17] 75.9% | [18] 33.7% | [19] 45.1% | [20] 114%

c1ccc(-c2nc([P+](c3ccccc3)(c3ccccc3)c3ccccc3)c(N3CCOCC3)o2)cc1
active: [3] 4.6% | [4] -14.8% | [5] -4.62% | [7] 0.0601% | [8] 6.52% | [9] -9.47% | [10] 4.76% | [12] 0.225% | [13] 1.4% | [14] 8.73% | [16] 6.1% | [17] -93.1% | [18] -37.1% | [19] 4.66%
inactive: [1] 18.6% | [2] 10.4% | [6] 18.3% | [11] 79.3% | [15] 10.1% | [20] 21.9%

CN1CCN(C(=O)c2c3c(n4ccccc24)C(=O)c2ncccc2C3=O)CC1
inactive: [1] 56.8% | [2] 54.1% | [3] 72.1% | [4] 79.5% | [5] 60.8% | [6] 52.9% | [7] 73.5% | [8] 58% | [9] 97.7% | [10] 49% | [11] 46% | [12] 93.3% | [13] 39.9% | [14] 50.4% | [15] 66.5% | [16] 54.8% | [17] 65.6% | [18] 39.3% | [19] 30.3% | [20] 103%

From PubChem BioAssay (NCI)
